A selection: hits, their analogues and other compounds. The true share with any hit is near 2.6%.
GLP-1R inv ag – GLP-1 receptor (human) inverse agonism. P43220. HEK293 GLP-1R CRE-luciferase, luminescence, 24 h; GLP-1R form is constitutively active. Potency, µM (series often up to 38.3 µM), most hits filed as inhibitors. 1.6% of 410,000 active; note: nearly all actives have a fitted effect of over 55% in size
Target sequence (P43220 whole entry, looked up): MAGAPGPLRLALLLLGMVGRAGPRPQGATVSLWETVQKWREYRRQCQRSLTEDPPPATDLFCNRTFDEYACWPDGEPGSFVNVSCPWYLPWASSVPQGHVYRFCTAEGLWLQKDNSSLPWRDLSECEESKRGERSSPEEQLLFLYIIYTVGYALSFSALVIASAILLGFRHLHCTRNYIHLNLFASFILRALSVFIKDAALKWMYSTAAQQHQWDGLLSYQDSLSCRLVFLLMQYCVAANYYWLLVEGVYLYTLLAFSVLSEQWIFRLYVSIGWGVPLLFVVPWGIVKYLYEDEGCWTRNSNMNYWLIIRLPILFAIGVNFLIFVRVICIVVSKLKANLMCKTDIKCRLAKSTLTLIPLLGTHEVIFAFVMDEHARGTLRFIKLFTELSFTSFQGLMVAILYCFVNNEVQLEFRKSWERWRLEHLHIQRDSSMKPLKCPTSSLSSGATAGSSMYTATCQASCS
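Readout was luciferase luminescence, measured 12 min after detection reagent at room temperature. Beforehand, GLP-1R reporter HEK293 cells had sat 12 h, then received compounds for 24 hr at 37 deg C.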
BRCA1 expr up – increases BRCA1 expression; MCF7-BRCA1-FFLuc reporter, luminescence, 48 h; response scale: scaled: vehicle 0%, 10 µM genistein 100%; Potency, µM (top dose mostly 46.1 µM), actives largely listed as activators; 1.1% of 380,000 active; note: nearly all actives have a fitted effect of over 80% in size
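Compounds are tested at multiple concentrations on MCF7 BRCA1-luciferase reporter cells seeded at 2000 per well; after 48 h, a single luminescence end-point is taken and curves fitted to the normalized data.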
GLP1R ag – GLP-1 receptor (human) agonism | P43220 | HEK293 GLP-1R CRE-luciferase, luminescence, 4-6 h; cells express a hypersensitive GLP-1R form | 0.007% of 380,000 active | AID 624172 | Potency, µM (top dose mostly 45.6 µM), usual class: activators
HEK293 tox – cytotoxic in the GLP-1 receptor inverse agonist counter-screen; 0.13% of 410,000 active; HEK293 cAMP-luciferase reporter cells, luminescence, 24 h; Potency, µM (top dose mostly 38.3 µM), usual class: inhibitors;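 note: loss of luciferase light is scored as toxicity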
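1536-well qHTS counterscreen of the MLSMR; 200 cells/uL, 12 h pre-incubation, 23 nL cpd, 24 h at 37 deg C 5% CO2, luciferase detection reagent, 12 min RT, luminescence. Inhibition = undesired.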
Hits are given with their value; - = inactive; ? = inconclusive; . = no result given; ! = not confirmed by another sample; [ ] = another dose, or the depositor's remark. Calls come from the whole dose curve; as a rule, active = well fitted curve in the direction sought with a large enough effect; inconclusive = small, poorly fitted or top-dose-only effect, or another doubt; inactive = no such curve, though single readings can be large; an effect the other way counts as inactive or inconclusive.

SMILES	GLP-1R inv ag	BRCA1 expr up	GLP1R ag	HEK293 tox
Cc1onc(-c2c(Cl)cccc2Cl)c1C(=O)N1CCN(c2ccc(F)cc2)CC1	12.6µM	-	-	-
COc1cccc(-c2nc(SCC(=O)NC3CCCC3)c(-c3ccccc3)[nH]2)c1	?	.	.	-
COc1ccc2c(C)cc(SCC(=O)NC3CCCC3)nc2c1	11µM	-	-	-
CC1CCn2c(nc3cc(C(=O)NCc4ccccc4)ccc32)C1 (stereo not drawn)	-	.	.	-
COc1ccccc1N=c1oc2cc(O)ccc2cc1C(=O)NCC1CCCO1 (stereo not drawn)	-	-	?	-
Cc1ccc(NC(=O)CN2CC(C)SC2=NC2CCCCC2)cc1 (stereo not drawn)	11µM	-	-	?
S=C(Nc1ccc(Cl)cc1)c1nc2ccccc2s1	-	-	-	-
CCOC(=O)c1ccc(N=c2sc(C(=O)OC)cc(=O)n2Cc2ccco2)cc1	4.47µM	-	-	?
CCOc1ccc(N(C)S(=O)(=O)c2ccc3c(c2)CCCN3C(C)=O)cc1	-	.	.	-
O=C(NC1CCC1)C1CCC(=O)N(Cc2ccc(Cl)cc2)C1 (stereo not drawn)	-	-	-	-
Cc1ncoc1C(=O)NC1CCCc2c1cnn2-c1ccc(C(C)(C)C)cc1 (stereo not drawn)	5µM	-	-	-
Oc1ccccc1CNc1cnc2ccccc2c1	-	?	-	-
CC1CC=C(c2ccccc2)C(=S)N1 (stereo not drawn)	10µM	-	-	?
COc1ccc(/C=C/C(=O)Nc2ccccc2)cc1OC	-	11µM	-	-
Cc1sc2nc(C3CC3)nc(N3CCN(C(=O)c4ccc(F)cc4)CC3)c2c1C	10µM	-	-	-
OC(COc1ccc(CNCCc2ccccc2F)cc1)CN1CCCCC1 (stereo not drawn)	5.01µM	-	-	-
O=C(NCc1ccccc1Cl)c1ccc(CSc2nc3ccncc3[nH]2)cc1	10µM	-	-	-
CN(C)c1ccc(/C=C/C(=O)c2ccccc2O)cc1	-	3.2µM	-	-
Cc1ccc(S(=O)(=O)N2CCCCC2)cc1NC(=O)CNC(C)c1ccc(Cl)c(Cl)c1 (stereo not drawn)	2.82µM	-	-	-
Cn1c(SCc2ccc(C#N)cc2Cl)nc2ccccc21	-	4.47µM	-	-
O=C(NCCCCCCNC(=O)OCc1ccccc1)OCc1ccccc1	-	-	-	-
CC(Sc1nnc2ccccn12)C(=O)Nc1ncc(Cl)cc1Cl (stereo not drawn)	-	-	-	-
CC(O)CNc1nc2ccccc2n1-c1ncnc2sc3c(c12)CCC3 (stereo not drawn)	10µM	-	-	?
CC12CCC=CC1=C(C=O)C1C2CCC2(C)C(O)CCC12 (stereo not drawn)	11µM	-	-	?
Cc1ccc(Sc2cnc3ccccc3n2)cc1	-	7.1µM	-	-
SMILES	GLP-1R inv ag	BRCA1 expr up	GLP1R ag	HEK293 tox
CC1CCN(C(=O)CSc2nc3ccccc3nc2Cc2ccccc2)CC1	?	.	.	-
CC(=O)O[C@H](C)OC(=O)[C@@H](C)c1ccc(-c2ccccc2)c(F)c1	.	.	-	.
CN(CCOc1ccc(Cl)cc1)CC(=O)Nc1ccc(OC(F)F)cc1	?	-	-	-
Cc1cccc2cc(C#N)c(NCCCNS(=O)(=O)c3ccc(Cl)cc3)nc12	10µM	-	-	-
Cc1occc1C(=O)NCCCCNC(=O)c1ccoc1C	-	-	-	-
C=C1C=C(C(F)(F)F)n2ncc(C(=O)NCc3ccc(F)cc3)c2N1	.	-	.	.
CN(C)/C=C1\C(=O)N(c2ccc(Cl)cc2)CS1(=O)=O	-	7.94µM	-	-
O=C(Nc1ccc2nc3n(c(=O)c2c1)CCCC3)c1cccc(F)c1	-	10µM	-	-
Cc1c(C(=O)Nc2cccc([N+](=O)[O-])c2)cnn1-c1ccccc1	?	2.5µM	-	-
CCOc1ccc(S(=O)(=O)NCc2cccn2Cc2cccc(C)c2)cc1	-	-	.	-
Cc1cc(S(=O)(=O)N2CCN(c3ccccc3F)CC2)ccc1-n1cnnn1	?	-	-	-
Cc1occc1-c1nnc(SCC(=O)NC2CCCC2)n1-c1ccccc1	11.2µM	-	-	-
CSc1ccc(/C=C/c2ccnc3ccccc23)cc1	.	4.5µM	.	.
COc1ccc(CC2(CO)CCN(Cc3cc4ccccc4o3)CC2)cc1	10µM	-	-	-
Cc1ccc2c(c1)-c1c(cnn1CC(=O)O)CO2	-	-	-	-
O=C(c1cc(-c2ccc(Cl)c(Cl)c2)on1)N1CCOCC1	-	1.26µM	-	?
CCOC(=O)c1c(C)oc2c1c(C=NCc1ccccn1)c(O)c1ccccc12	22µM	-	-	?
COc1ccc2nc(NC(=O)CSc3nnnn3C)sc2c1	-	?	-	-
Cc1ccccc1S(=O)(=O)Cc1ccc(C(=O)N2CCN(c3cccc(C)c3C)CC2)o1	4.5µM	-	-	?
Cn1c(NCc2ccc(Cl)cc2)nc2ccccc21	?	4.47µM	-	-
COC(=O)c1ccc(COc2cccc(C)c2C)cc1	-[7.66 µM]	10µM	-	-[7.66 µM]
CC1CCCC(C)N1C(=O)c1cc(-c2cccs2)on1 (stereo not drawn)	?	16µM	-	-
CCOc1ccc(-c2noc(-c3cccnc3)n2)cc1OC	-	8.9µM	-	-
COc1ccc(OC)c(/C=N/NC(=O)c2c(C)nc3ccc(C)cn23)c1	?	-	-	-
O=C1NCCN1CCN1CCC(c2cn(-c3ccc(F)cc3)c3ccc(Cl)cc23)CC1	.	.	-	.
SMILES	GLP-1R inv ag	BRCA1 expr up	GLP1R ag	HEK293 tox
COc1ccc(C2NC(c3ccc4c(c3)OCO4)=CC(c3ccccc3O)N2)cc1OC (stereo not drawn)	.	-	.	.
Cc1nc(Nc2cccc(O)c2)c2c3c(sc2n1)CCC3	?	-	-	-
CC(C)Sc1nnc(NC(=O)c2ccc3c(c2)OCO3)s1	-	2.5µM	-	-
N/C(=N\OC(=O)c1cccc(Br)c1)c1ccncc1	-	14µM	-	?
COc1ccccc1Nc1ncnc2c1c(C)c(C)n2CCCN(C)C	2.24µM	-	-	-
CCOC(=O)C1CCC(CN(Cc2ccc(OC)cc2)S(=O)(=O)c2ccc(F)c(C(=O)Nc3c(C)cccc3C)c2)CC1 (stereo not drawn)	2µM	.	.	-
Cc1ccc2oc3c(c(=O)c2c1)C(c1cccc(O)c1)N(Cc1ccccc1Cl)C3=O (stereo not drawn)	-	.	.	-
CCN(CC)c1nc(-c2ccccn2)nc(-c2ccccc2)c1C#N	13µM	-	-	?
CCc1cc(CNC(=O)C2CCC(=O)N(Cc3ccccc3F)C2)on1 (stereo not drawn)	-	-	-	-
CCN1C(=O)[C@H]2[C@@H](c3ccc(-c4cccc(Cl)c4)cc3)N[C@@](CC(C)C)(C(=O)OC)[C@H]2C1=O	-	-	-	-
CCCCCCCCCC(=O)NO	.	.	-	.
N#Cc1ccc(C2CC(OCCF)=CC(=O)O2)cc1 (stereo not drawn)	-	.	.	-
CCOC(=O)c1ccc(N=c2sc(C(=O)OC)cc(=O)n2CCCN2CCOCC2)cc1	?	-	-	-
S=C(NCCSCc1ccc(Cl)cc1Cl)Nc1ccccc1	3.5µM	-	-	-
